Test system: PhgR/P_H16_RS05530 phenylglyoxylate biosensor (pEH155)
Experiment: relative induction of RFP reporter vs primary effector (background-corrected); higher = stronger activation of the biosensor
Conditions: inducer concentration 5 mM; 6 h; Cupriavidus necator H16; minimal medium + 0.4% gluconate
Description: (§1)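 C. necator H16 strains, each carrying one of 21 transcription factor/inducible promoter–mRFP biosensor plasmids, were grown in minimal medium in 96-well plates (robotic platform). Each was exposed to 46 structurally or metabolically related compounds at 5 mM at 30 °C. OD-normalised RFP fluorescence was read 6 h later and expressed as relative induction (%) = 100 × (FL compound − FL uninduced)/(FL primary inducer − FL uninduced); mean of n=4.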
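Also: RFP excited at 585 nm with emission read at 620 nm, culture medium blanks subtracted from fluorescence and absorbance prior to normalisation.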

First: Oc1ccccc1O [catechol]
Second: Oc1ccc(O)cc1 [hydroquinone]
The “relative induction of RFP reporter” value of the first is lower: 0.769% for the first, 1.56% for the second.

Going from `NC(=O)CC[C@H](N)C(=O)O` [L-glutamine] to `NCC(O)C(=O)O` (configuration not stated) [3-amino-2-hydroxypropanoate], the “relative induction of RFP reporter” value rises from -0.333% to -0.304%.

Compared with `Cn1c(=O)c2c(ncn2C)n(C)c1=O` [caffeine], `N[C@@H](Cc1c[nH]c2ccccc12)C(=O)O` [L-tryptophan] is higher in “relative induction of RFP reporter” value: -0.541% for the first, -0.235% for the second.

First: O=C(O)C(O)c1ccccc1 (configuration not stated) [mandelic acid]
Second: O=C(O)C(O)C(=O)O [tartronic acid]
The “relative induction of RFP reporter” value of the first is higher: -0.332% for the first, -0.449% for the second.

Going from `O=CC(=O)O` to `CCC(=O)O` [propanoate], the “relative induction of RFP reporter” value rises from -0.587% to -0.224%.

Going from `CC(N)CC(=O)O` (configuration not stated) [3-aminobutanoate] to `CCCC(=O)O` [butyric acid], the “relative induction of RFP reporter” value falls from 0.0503% to -0.41%.

Test system: PhhR/P_H16_RS18365 L-phenylalanine biosensor (pEH137)
Experiment: as above
Conditions: inducer concentration 5 mM; 6 h; Cupriavidus necator H16; minimal medium + 0.4% gluconate
Description: as §1

First: Oc1ccccc1O [catechol]
Second: Oc1ccc(O)cc1 [hydroquinone]
The “relative induction of RFP reporter” value of the first is lower: -0.0234% for the first, 2.24% for the second.

Going from `NC(=O)CC[C@H](N)C(=O)O` [L-glutamine] to `NCC(O)C(=O)O` (configuration not stated) [3-amino-2-hydroxypropanoate], the “relative induction of RFP reporter” value falls from -0.432% to -0.491%.

Compared with `Cn1c(=O)c2c(ncn2C)n(C)c1=O` [caffeine], `N[C@@H](Cc1c[nH]c2ccccc12)C(=O)O` [L-tryptophan] is lower in “relative induction of RFP reporter” value: 1.57% for the first, 1.21% for the second.

Going from `O=CC(=O)O` [glyoxylate] to `CCC(=O)O` [propanoate], the “relative induction of RFP reporter” value falls from 0.0787% to -0.418%.

Compared with `O=C(O)C(O)c1ccccc1` (configuration not stated) [mandelic acid], `O=C(O)C(O)C(=O)O` [tartronic acid] is higher in “relative induction of RFP reporter” value: -0.406% for the first, -0.338% for the second.

First: CC(N)CC(=O)O (configuration not stated) [3-aminobutanoate]
Second: CCCC(=O)O [butyric acid]
The “relative induction of RFP reporter” value of the first is higher: -0.0355% for the first, -0.461% for the second.

Test system: SauR/P_H16_RS13695 sulfonatoacetate biosensor (pEH157)
Experiment: as above
Conditions: inducer concentration 5 mM; 6 h; Cupriavidus necator H16; minimal medium + 0.4% gluconate
Description: as §1

Going from `Oc1ccccc1O` [catechol] to `Oc1ccc(O)cc1` [hydroquinone], the “relative induction of RFP reporter” value rises from 0.114% to 0.207%.

Compared with `NC(=O)CC[C@H](N)C(=O)O` [L-glutamine], `NCC(O)C(=O)O` (configuration not stated) [3-amino-2-hydroxypropanoate] is higher in “relative induction of RFP reporter” value: 0.0183% for the first, 0.0914% for the second.

Going from `Cn1c(=O)c2c(ncn2C)n(C)c1=O` [caffeine] to `N[C@@H](Cc1c[nH]c2ccccc12)C(=O)O` [L-tryptophan], the “relative induction of RFP reporter” value rises from 0.0139% to 0.0508%.

Going from `O=CC(=O)O` [glyoxylate] to `CCC(=O)O` [propanoate], the “relative induction of RFP reporter” value rises from -0.00107% to 0.0421%.

First: O=C(O)C(O)c1ccccc1 (configuration not stated) [mandelic acid]
Second: O=C(O)C(O)C(=O)O [tartronic acid]
The “relative induction of RFP reporter” value of the first is lower: 0.0426% for the first, 0.0532% for the second.

First: CC(N)CC(=O)O (configuration not stated) [3-aminobutanoate]
Second: CCCC(=O)O [butyric acid]
The “relative induction of RFP reporter” value of the first is lower: -0.0365% for the first, 0.0337% for the second.

Test system: TtdR/P_H16_RS10665 tartrate biosensor (pEH083)
Experiment: as above
Conditions: inducer concentration 5 mM; 6 h; Cupriavidus necator H16; minimal medium + 0.4% gluconate
Description: as §1

Compared with `Oc1ccccc1O` [catechol], `Oc1ccc(O)cc1` [hydroquinone] is lower in “relative induction of RFP reporter” value: 2.09% for the first, 1.2% for the second.

Compared with `NC(=O)CC[C@H](N)C(=O)O` [L-glutamine], `NCC(O)C(=O)O` (configuration not stated) [3-amino-2-hydroxypropanoate] is lower in “relative induction of RFP reporter” value: 0.541% for the first, 0.315% for the second.

Going from `Cn1c(=O)c2c(ncn2C)n(C)c1=O` [caffeine] to `N[C@@H](Cc1c[nH]c2ccccc12)C(=O)O` [L-tryptophan], the “relative induction of RFP reporter” value falls from 0.808% to -0.293%.

First: O=CC(=O)O [glyoxylate]
Second: CCC(=O)O [propanoate]
The “relative induction of RFP reporter” value of the first is higher: 0.296% for the first, -0.423% for the second.

Compared with `O=C(O)C(O)c1ccccc1` (configuration not stated) [mandelic acid], `O=C(O)C(O)C(=O)O` [tartronic acid] is higher in “relative induction of RFP reporter” value: -0.395% for the first, 0.714% for the second.

Compared with `CC(N)CC(=O)O` (configuration not stated) [3-aminobutanoate], `CCCC(=O)O` [butyric acid] is lower in “relative induction of RFP reporter” value: 0.625% for the first, -0.384% for the second.

Test system: XdhR/P_H16_RS05055 xanthine biosensor (pEH154)
Experiment: as above
Conditions: inducer concentration 5 mM; 6 h; Cupriavidus necator H16; minimal medium + 0.4% gluconate
Description: as §1

First: Oc1ccccc1O [catechol]
Second: Oc1ccc(O)cc1 [hydroquinone]
The “relative induction of RFP reporter” value of the first is lower: 0.259% for the first, 0.708% for the second.

First: NC(=O)CC[C@H](N)C(=O)O [L-glutamine]
Second: NCC(O)C(=O)O (configuration not stated) [3-amino-2-hydroxypropanoate]
The “relative induction of RFP reporter” value of the first is lower: -0.666% for the first, -0.317% for the second.

First: Cn1c(=O)c2c(ncn2C)n(C)c1=O [caffeine]
Second: N[C@@H](Cc1c[nH]c2ccccc12)C(=O)O [L-tryptophan]
The “relative induction of RFP reporter” value of the first is higher: 0.33% for the first, -0.684% for the second.

Compared with `O=CC(=O)O` [glyoxylate], `CCC(=O)O` [propanoate] is lower in “relative induction of RFP reporter” value: -0.199% for the first, -0.832% for the second.

Going from `O=C(O)C(O)c1ccccc1` (configuration not stated) [mandelic acid] to `O=C(O)C(O)C(=O)O` [tartronic acid], the “relative induction of RFP reporter” value falls from -0.0998% to -0.218%.

First: CC(N)CC(=O)O (configuration not stated) [3-aminobutanoate]
Second: CCCC(=O)O [butyric acid]
The “relative induction of RFP reporter” value of the first is higher: 0.412% for the first, -0.758% for the second.

Test system: heterologous inducible system pEH002 (rhamnose/acrylate/cumate/itaconate set)
Experiment: as above
Conditions: inducer concentration 5 mM; 6 h; Cupriavidus necator H16; minimal medium + 0.4% gluconate
Description: as §1

First: Oc1ccccc1O [catechol]
Second: Oc1ccc(O)cc1 [hydroquinone]
The “relative induction of RFP reporter” value of the first is lower: 0.0302% for the first, 0.0465% for the second.

Compared with `NC(=O)CC[C@H](N)C(=O)O` [L-glutamine], `NCC(O)C(=O)O` (configuration not stated) [3-amino-2-hydroxypropanoate] is higher in “relative induction of RFP reporter” value: 0.00684% for the first, 0.0153% for the second.

Going from `Cn1c(=O)c2c(ncn2C)n(C)c1=O` [caffeine] to `N[C@@H](Cc1c[nH]c2ccccc12)C(=O)O` [L-tryptophan], the “relative induction of RFP reporter” value falls from 0.0111% to 0.00955%.

First: O=CC(=O)O [glyoxylate]
Second: CCC(=O)O [propanoate]
The “relative induction of RFP reporter” value of the first is higher: 0.0215% for the first, -0.00545% for the second.

Going from `O=C(O)C(O)c1ccccc1` (configuration not stated) [mandelic acid] to `O=C(O)C(O)C(=O)O` [tartronic acid], the “relative induction of RFP reporter” value falls from 0.0137% to 0.00666%.

Going from `CC(N)CC(=O)O` (configuration not stated) [3-aminobutanoate] to `CCCC(=O)O` [butyric acid], the “relative induction of RFP reporter” value falls from 0.0041% to -0.00916%.
